FMDV inh – foot and mouth disease virus antiviral activity | AID 1159524 | 1.2% of 410,000 active | Potency, µM (top dose mostly 57.9 µM), for the others: at the top dose activity change, negative = inhibition, hits mostly inhibitors | FMDV antiviral cell-based qHTS; calls by dose curve; tested in HEK293T cells; also: read-out not given here; potency is read from the fitted curve at half-maximal effect; % is scaled to controls: 0 for no effect and ±100 for the full control effect; nearly all actives have a fitted effect of over 45% in size
MARV entry inh – blocks Marburg virus binding to or entry into cells. Marburg virus pseudotyped entry inhibition, cell reporter. Potency, µM (series often up to 37.8 µM), without a hit: at the top dose activity change, negative = inhibition, hits mostly inhibitors. 1.8% of 300,000 active; calls by dose curve; tested in HEK293 cells; also: potency is read from the fitted curve at half-maximal effect; % is scaled to controls: 0 for no effect and ±100 for the full control effect
LASV entry inh – inhibitors of Lassa virus binding or cell entry; Lassa virus pseudotype entry inhibition, cell reporter; Potency, µM (doses to about 37.9 µM), for the others: top-dose activity change, negative = inhibition, usual class: inhibitors; 1.2% of 300,000 active; AID 540256; calls by dose curve; tested in HEK293 cells; also: potency is read from the fitted curve at half-maximal effect; % is scaled to controls: 0 for no effect and ±100 for the full control effect; nearly all actives have a fitted effect of over 50% in size
Shiga toxin inh – blocks Shiga toxin action in Vero cells. 9.2% of 290,000 active. inhibition, % at 38.7 µM. AID 2315. Vero cells, Shiga toxin protein synthesis inhibition reporter; in the data active = inhibition mostly above about 28%, no sharp cut-off; inactive = mostly below about 43%; also: 0% is about no effect
HCV inhibitor – inhibitors of hepatitis C virus infection | Huh7.5.1 HCVcc-Cre infection, luciferase reporter, 44 h | Potency, µM (titrated, usually from 41.8 µM), inactives show at the top dose activity change, negative = inhibition, usual class: inhibitors | 3.4% of 340,000 active | AID 651820; active = well fitted inhibition curve with a large enough effect; inconclusive = small, poorly fitted or top-dose-only effect, or another doubt; inactive = no such curve, though single readings can be large or run the other way; also: potency is read from the fitted curve at half-maximal effect; % is scaled to controls: 0 for no effect and ±100 for the full control effect
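Cells (1,000/well) were plated 4 h before compound, then infected with HCVcc-Cre virus (~0.5 moi). After 44 h further culture, infection was read as luciferase luminescence following a 15 min substrate incubation at room temperature.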
Cycloheximide cs – counter-screen for Shiga toxin inhibitors: cycloheximide protein synthesis inhibition; cell reporter, cycloheximide protein synthesis inhibition counterscreen; max response, %; 12% of 300,000 active; AID 2314; in the data active = max response mostly above about 13%, no sharp cut-off; inactive = mostly below about 14%; also: read at 38.3 µM for the half of the compounds with a filed dose; 0% is about no effect
The depositor's hits bear a star; ? = inconclusive; · = not tested or not shown; [ ] = remark or other dose. An excerpt weighted towards active compounds, which were near 13% of everything screened.

SMILES | FMDV inh | MARV entry inh | LASV entry inh | Shiga toxin inh | HCV inhibitor | Cycloheximide cs
COc1cccc(-c2nn(C)c3sc(C(=O)Nc4ccc5c(c4)OCCO5)cc23)c1 | 26.4% | 0.5% | -6.6% | 74.7* | 3.16µM* | 60.7*
O=C(Nc1ncccc1O)c1ccc(OCC2CCCO2)cc1 (centres undefined) | -37.8% | · | · | 51.7* | 11.6% | 35.2*
COc1ccc2cc(-c3cc(C(=O)O)c4ccccc4n3)ccc2c1 | 10µM* | 0.708µM* | 0.355µM* | -31.8 | 18.0% | -7.4
COC(=O)CSc1nnc(NC(=O)/C=C\c2ccc3c(c2)OCO3)s1 | -15.6% | 4.1% | 17.8% | -3.2 | 5.7% | -3.4
N/C(=N\OS(=O)(=O)c1ccccc1)c1ccccn1 | 17.2% | ? | 0.0% | -5.3 | 7.1% | 0.4
COc1ccc(-c2nc(C#N)c(NCc3ccco3)o2)cc1 | 42.9% | · | · | 73.2* | -9.6% | 27.7*
O=[N+]([O-])c1cc(Cl)ccc1NCCc1ccccn1 | 4.2% | 27.3%[46.1 µM] | 17.5% | 56.7* | -13.7% | 17.9*
CCn1cc(C(=O)Nc2ccc(OC)c(OC)c2)c2cc(OC)c(OC)cc2c1=O | -2.2% | 4.0% | 2.8% | 1.7 | -22.6% | -6.5
NS(=O)(=O)c1ccc(N/C=C\C(=O)c2ccc(F)cc2)cc1 | 40.5% | ? | -10.8% | 64.5* | -7.6% | 29.3*
COc1ccc(Cc2nnc(SCC(=O)c3c(N)n(C4CC4)c(=O)[nH]c3=O)o2)cc1 | 66.9% | · | · | · | -0.8% | ·
CC(C)[C@H](NC(=O)c1ccccc1F)C(=O)OCC(=O)Nc1sccc1C(N)=O | 0.0% | · | · | · | ? | ·
c1ccc(-c2cn3nc(-c4ccccc4)c(-c4ccccc4)nc3n2)cc1 | 0.2% | -2.3% | 0.9% | 25.6 | -9.7% | 2.5
C=CC(C1=CC(=O)C(OC)=C(OC)C1=O)c1ccccc1 (centres undefined) | 25.1µM* | · | · | · | · | ·
CC(C)CNS(=O)(=O)c1cc(C(=O)OCC(=O)c2ccc3c(c2)OCCO3)c(Cl)cc1Cl | ? | ? | ? | -3.2 | -18.1% | -3.3
COc1ccc(C(=O)NC(Nc2ccccc2)C(Cl)(Cl)Cl)cc1 (centres undefined) | -23.7% | -17.4% | -26.6% | -10.3 | 7.94µM* | 1.2
CC(C(=O)NC(C)(C)C)N(Cc1cccs1)C(=O)CCN1CCc2ccccc21 (centres undefined) | ? | ? | ? | -10.7 | -4.8% | -4.6
O=C(OCc1nnc(-c2ccc(Br)cc2)o1)c1ccco1 | 11.5% | 11.9% | 4.0% | 39.5 | 24.1% | 27.9*
COc1cc(/C=C2/SC(=S)N(Cc3ccccc3)C2=O)ccc1OCC(=O)O | ? | ? | -21.9%[46.1 µM] | · | -4.1% | -0.4
O=C(NCc1ccccc1)C1=C[C@@H](c2coc3ccccc3c2=O)C[C@@H](OCc2ccc(CO)cc2)O1 | -1.1% | · | · | -15.2 | -11.9% | -1.3
FC(F)(F)c1nnc2n1N=C(c1ccccc1)CS2 | -11.5% | · | · | -1.7 | 1.6% | -5.3
COc1ccc(OC)c(NC2=NCCCS2)c1 | -6.7% | -1.0% | 4.3% | -4.5 | 21.7% | -5.5
CC1CCN(C(=O)COC(=O)c2cc3ccccc3cc2O)CC1 | -12.5% | -0.4% | -1.2% | 58.7 | 4.9% | 42.0*
CC(O)CNc1nc2sc3c(c2c(=O)n1CCc1ccccc1)CCCCC3 (centres undefined) | 13.2% | ? | 25.9µM* | 29.3 | -3.8% | 17.7*
CCn1c(=O)c2cc(C(=O)N(C)c3cc(C)ccc3OC)sc2c2ccccc21 | -47.2% | · | · | -5.0 | 12.6µM* | -1.5
COc1ccc(C(=O)Nc2ccc(-c3ccc(C)o3)cc2)cc1S(=O)(=O)N1CCOCC1 | 10µM* | 12.6µM* | 7.94µM* | 47.6 | 2.51µM* | 19.5*
SMILES | FMDV inh | MARV entry inh | LASV entry inh | Shiga toxin inh | HCV inhibitor | Cycloheximide cs
COc1ccc(C(=O)Nc2cccc(C)c2)cc1 | -0.4% | 8.6% | -1.1% | 60.5* | 1.4% | 28.0*
COc1ccc(-c2cc(C(=O)N3CCN(c4ccccc4O)CC3)c3ccccc3n2)cc1 | 29.0% | · | · | · | ? | ·
Cc1ccc(C(OC(=O)c2ccco2)C(=O)NC2CCCC2)cc1 (centres undefined) | 2.7% | ? | 1.4%[46.1 µM] | 1.8 | -8.9% | -6.9
CCOCCCNC(=O)/C(C#N)=C/c1ccc([N+](=O)[O-])o1 | 31.6µM* | ? | ? | 29.2 | ? | 13.9
Cc1ccc(-n2nc(C(N)=O)nc2-c2ccccc2)cc1 | -1.3% | · | · | -6.6 | 2.2% | -2.6
Cc1cnc(NC(=O)c2ccc(-c3ccc([N+](=O)[O-])cc3)o2)s1 | -15.1% | · | · | · | -6.8% | ·
O=C(CCCSc1ccccc1)Nc1ccc(Cl)c(S(=O)(=O)N2CCOCC2)c1 | 25.1µM* | ? | ? | · | ? | ·
CCOC(=O)N1C(=O)NC(=O)C1c1ccccc1 (centres undefined) | -13.7% | 17.7% | 4.6%[46.1 µM] | · | 25.4% | ·
COc1ccccc1-n1cc(CN2CCN(C3CCCC3)C(CCO)C2)cn1 (centres undefined) | -6.0% | · | · | 43.5 | 1.4% | 11.3
C=CCn1c(SCC(=O)NCc2ccco2)nc2sc3c(c2c1=O)CCCC3 | -22.6% | ? | -6.6% | -5.0 | -0.4% | -4.5
COc1ccccc1N(CC(=O)NCc1ccco1)S(=O)(=O)c1ccc(C)cc1 | -5.8% | 1.3%[46.1 µM] | 20.5% | 5.6 | 6.4% | -2.4
COc1cccc(/C=N/NC(=O)c2[nH]c(C)c(C(=O)N/N=C/c3cccc(OC)c3O)c2C)c1O | 32.0% | 8.91µM* | ? | 111.7 | ? | 39.6*
COc1ccc(-c2noc(CN(C)Cc3ccccc3)n2)c(OC)c1OC | 30.9% | · | · | 20.4 | ? | 14.6*
Cc1c(C=O)c2cc(OCc3ccccc3)ccc2n1C | 32.3% | ? | 14.6%[46.1 µM] | 70.2* | ? | 38.6*
Cn1c(CNC(=O)c2ccccc2F)cc2ccccc21 | 15.1% | · | · | -1.5 | 2.5% | 15.6*
Cc1cccc(-c2ncc(CN3CCCC(CO)(Cc4cccc(Cl)c4)C3)cn2)c1 (centres undefined) | -2.6% | · | · | 1.6 | -23.0% | 0.3
COc1ccc(-c2[nH]ncc2CN2CCN(c3ccccn3)CC2)c(OC)c1 | 2.6% | 2.6%[46.1 µM] | 0.3%[46.1 µM] | -1.4 | 11.4% | -1.5
CC(C)C(C(=O)NCc1ccccc1)N(CC1CCCO1)C(=O)CNS(=O)(=O)c1ccccc1 (centres undefined) | 17.1% | -17.9%[46.1 µM] | -4.6% | -8.2 | -4.6% | -4.9
Cc1nc(-c2ccccc2)sc1C1(C)CC(c2ccc([N+](=O)[O-])cc2)=NO1 (centres undefined) | -15.5% | · | · | -2.1 | -13.3% | -3.3
O=C(CCCc1nc2ccccc2s1)N1CCN(c2ccccc2F)CC1 | -14.2% | -5.0% | -2.8% | -9.8 | 1.3% | -1.3
O=C(Nc1ccc(N2CCOCC2)cc1)c1cccnc1 | 21.0% | -1.3% | ? | 38.0* | -4.9% | 27.9*
CCN(Cc1ccc(OC)c(F)c1)C(=O)c1cc2ccccc2o1 | 21.9% | 8.0%[46.1 µM] | 12.9%[46.1 µM] | 8.9 | -15.5% | 17.7*
O=C(NCCc1ccccc1)c1cnc2sc(N3CCOCC3)nn2c1=O | -6.1% | · | 20.0%[46.1 µM] | · | · | ·
CN1CCN(c2nc(-c3ccccc3)nc(-c3ccc(F)cc3)c2C#N)CC1 | -12.3% | 11.2µM* | -13.1%[46.1 µM] | -2.9 | ? | -2.8
Cc1csc2ncnc(NC3CCN(Cc4ccccc4)CC3)c12 | -22.4% | 10µM* | -21.6%[46.1 µM] | -7.6 | 1.78µM* | -2.3
CNS(=O)(=O)c1ccc(NC(=O)c2csc(C)c2)cc1 | 49.3% | · | · | 36.4* | -13.7% | 23.5*
Cc1ccc(C)c(Nc2ccc(C(=O)NCCc3ccccc3)cn2)c1 | -7.8% | 23.3% | 3.3% | 14.1 | -19.1% | 21.9*

Screens (PubChem BioAssay)
